Hit rate of the full screen: of about 340,000 compounds, about 1,700 (0.5%) were called active. Not shown: some 2% with an inconclusive outcome. This excerpt belongs to a sample that is enriched for actives. Unmarked numbers belong to inactive results. Cut-off read from the data, not from the text of the source: active = activity change below about -65%; inconclusive = mostly about -30% to -63%; inactive = weaker than that.
% is set by controls: 0 for no effect and ±100 for the full control effect.

This assay relates to CtBP / adenovirus E1A interaction (AlphaScreen). The experiment in a line: qHTS Assay for Inhibitors of the CtBP/E1A Interaction. The conditions noted are these: AlphaScreen GST-E1A/His-CtBP binding, 1536-well; active compounds read low. In short, it runs like this: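 Homogeneous bead-based format: GST-tagged E1A captured on glutathione donor beads, His-tagged CtBP on nickel acceptor beads; compounds precede bead addition by 2 h at 37 °C.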
In general terms: qHTS replaces the single test concentration by a dilution series.
Regarding `CCN(CC)C(=O)C1=C(C)N(Cc2ccccc2)C(=O)C(CC(=O)NC(c2ccccc2)c2ccccc2)C1` (configuration not stated), the activity change is -5.91%.

As for `CCOc1cccc(/C=N/NC(=S)NCCN2CCOCC2)c1O`, the activity change is -80.7% (active).

As for `Cc1cc(=O)[nH]c(N/N=C/c2c(C)nn(-c3ccccc3Cl)c2Cl)n1`, the activity change was 5.1%.

Regarding `O=Nc1c(O)cc(O)c2ccccc12`, the activity change is -6.15%.

Consider `COc1ccc(NC(=O)CCC(=O)Nc2cc(OC)c(NC(=O)c3ccco3)cc2OC)c(OC)c1`, for which the activity change is -87.4% (active).

As for `COc1cccc(NC(=S)NCc2ccccn2)c1`, the activity change is -9.96%.

On to `C#Cc1ccc(NC(=O)C2(C)CCN2C(=O)Cc2ccc(-c3ccccc3)cc2)cc1` (configuration not stated), for which the activity change was 0.392%.

As to `O=C(Nc1ccc(C(=O)O)cc1)/C(=C/c1ccc([N+](=O)[O-])cc1)NC(=O)c1ccccc1`, the activity change was -2.48%.

Consider `COc1ccc([C@H]2CC(=O)C[C@@H](CCn3cc(CC4CCCC4)nn3)O2)cc1`, for which the activity change is -3.9%.

`CCOC(=O)c1cc(-c2sc(NC(=O)c3ccccc3)nc2C)n(-c2ccc(Br)cc2)n1`: the activity change was 0%.

Take `Clc1cccc(Cc2c(-c3cccc(Cl)c3)nc3ccc(Cl)cn23)c1`: the activity change is 0.333%.

Regarding `CC(O)(c1cccc(F)c1)c1nc(-c2ccc3c(c2)OCO3)cs1` (configuration not stated), the activity change was 0.33%.

As for `CCOC(=O)[C@]12CCCC=C1N(Cc1ccc3c(c1)OCO3)C(=O)[C@H](CC(=O)NCc1cccs1)C2`, the activity change is -17.2%.

In the case of `CCOC(=O)N/N=C/c1cccnc1`, the activity change was 25.9%.

Regarding `COc1ccc(C(=O)N2CCCCC2c2cc(C(=O)Nc3ccc(F)c(Cl)c3)no2)cc1` (configuration not stated), the activity change is -5.81%.

Take `CCCCCc1c(-c2cccc(Br)c2)ncn1CCc1ccccc1OC`: the activity change was -0.685%.

In the case of `Cc1ccc(S(=O)(=O)N2CCC(N3CCCCCC3)CC2)cc1`, the activity change is -10.9%.

For `CC(C)Sc1ncnc2c1cnn2-c1ccccc1`, the activity change is 0.575%.

With `Cn1cc(Cl)c(C(=O)NNC(=S)Nc2cccc(Cl)c2)n1`, the activity change is -27.4%.

With `CN1OC[C@@H]2CN(S(=O)(=O)c3cccc(C(F)(F)F)c3)[C@H](c3ccc(-c4cc5ccccc5o4)cc3)C[C@@H]21`, the activity change was -21.8%.

On to `Cc1c(Cl)c([N+](=O)[O-])nn1Cc1ccc(C(=O)N/N=C\c2cc(Cl)ccc2O)o1`, for which the activity change is -70.3% (active).

`COc1ccc(C(=O)NCC(=O)N/N=C/c2cccnc2)cc1`: the activity change is 11.7%.

Regarding `COc1ccc2ccccc2c1/C=N/NC(=O)c1cc(C)[nH]n1`, the activity change is -8.94%.

Turning to `C/C(CC(=O)Nc1ccc(N(C)C)cc1)=N\NC(=O)c1ccccc1F`, the activity change was -8.83%.

For `Cc1ccc(C(=O)Nc2ccc3c(c2)OCO3)cc1S(=O)(=O)N1CCCCC1`, the activity change is -66.6% (active).

Regarding `COC(=O)[C@@]12C[C@@H](CC(=O)NCCCCc3ccccc3)C(=O)N(Cc3ccccc3)C1=CCC(C)(C)C2`, the activity change is -0.75%.

As for `Cc1cc(NC(=O)CSc2nnc(-c3ccc(Cl)s3)o2)no1`, the activity change was -93.2% (active).

`CC1(C(=O)NCc2ccc3c(c2)OCO3)CCN1C(=O)Cc1cccc2ccccc12` (configuration not stated): the activity change was -3.05%.

`COc1cccc(/C=N/Nc2ccc(S(=O)(=O)Nc3ccccc3C(=O)O)cc2[N+](=O)[O-])c1O`: the activity change is -15.4%.

Consider `CCCOc1ccc(F)cc1-c1cc(C(=O)Nc2ccc(F)c(Cl)c2)[nH]n1`, for which the activity change is 2.38%.

As for `COc1cc(OC)c(/C=N/NC(=O)c2ccc([N+](=O)[O-])cc2)cc1Br`, the activity change is -0.151%.

Turning to `COc1ccc(CC(N)c2csc(NC(=O)Nc3ccc(C(C)C)cc3)n2)cc1` (configuration not stated), the activity change was -13.2%.

As for `OCc1ccc(OCCCOc2cccc3cccnc23)cc1`, the activity change was -7.66%.

`Cc1cccc(C(=O)C(O)(c2ccccc2)C2CCCCC2=O)c1` (configuration not stated): the activity change is 3.76%.

On to `COCOCCn1cc(CN2CCS(=O)(=O)N(Cc3ccc(-c4ccc(OC)cc4)cc3)C(CC(C)C)C2=O)nn1` (configuration not stated), for which the activity change was -1.08%.

As to `CC(C)(C)OC(=O)NCCCCCNC(=O)c1[nH]cnc1C(=O)Nc1nccs1`, the activity change was -77% (active).

Turning to `COCCCNc1ccn2nc(-c3ccc(CC(C)C)cc3)cc2n1`, the activity change is 4.88%.

Consider `Cc1cc(O)ccc1-c1cc(C(=O)NCc2cc(C(F)(F)F)cc(C(F)(F)F)c2)[nH]n1`, for which the activity change is 0.488%.

Take `CCc1nc2c(OCc3ccc(C(=O)OC)cc3)cccn2c1N(C)C(=O)C(C)C`: the activity change was 0.85%.

On to `Cc1ccc(C(=O)Oc2coc(CSc3nnc(NC(=O)c4cccs4)s3)cc2=O)cc1C`, for which the activity change is -16.7%.

Regarding `CCOc1ccc(-n2c(O)c(/C=N/Nc3nc(C)cc(C)n3)c3ccccc3c2=O)cc1`, the activity change is -6.77%.

In the case of `COc1cccc(OCc2cc(/C=N/NC(=O)c3nc(Cl)c(Cl)c(N)c3Cl)ccc2OC)c1`, the activity change is 7.69%.

Regarding `Cc1cc(C(=O)N/N=C/c2ccccn2)c2ccccc2n1`, the activity change was -14.7%.

`COc1ccc2cc1Oc1ccc(cc1)C[C@H]1c3cc(c(OC)cc3CCN1C)Oc1c(O)c(OC)cc3c1[C@H](C2)N(C)CC3`: the activity change is -4.43%.

Take `COc1ccc(NC(=O)CCNC(=O)Cn2cnc3sc4c(c3c2=O)CCCC4)cc1OC`: the activity change is 0.477%.

As for `COc1cc2ccc(C(C)=O)c(O)c2cc1OC`, the activity change was 3.1%.

As to `Cc1ccc(-c2cnc(C(O)c3cccc(C)c3C)[nH]2)cc1` (configuration not stated), the activity change was -4.55%.

On to `Cc1ccsc1C(=O)N/N=C/c1ccc([N+](=O)[O-])cc1`, for which the activity change is -4.19%.

In the case of `O=C1CC[C@@H](C(=O)N2CSC[C@@H]2C(=O)Nc2ccc(C(F)(F)F)cc2)N1`, the activity change was 2.94%.

In the case of `COc1ccc(CCCNC(=O)C2Cc3c(-c4cccc(C(N)=O)c4)ccnc3O2)cc1` (configuration not stated), the activity change was -0.248%.

With `O=C(Cn1ncc2c3ccccc3n(Cc3ccccc3)c2c1=O)NCc1ccccn1`, the activity change was -0.706%.

As for `COc1c(O)ccc2c1CN1CCc3cc4c(cc3C1C2)OCO4` (configuration not stated), the activity change is -66.6% (active).

In the case of `CC(=O)Nc1cc(-c2ccc(N3CCN(C)CC3)cc2)cn2c(-c3ccc(F)cc3)cnc12`, the activity change is -22%.

On to `NC(c1ccccc1)c1csc(NC(=O)Nc2cccc(C(F)(F)F)c2)n1` (configuration not stated), for which the activity change was -14.2%.

Regarding `Cc1cc(C)nc(N/N=C/c2c(CO)cnc(C)c2O)n1`, the activity change is -85.2% (active).

Take `COc1ccc(/C=N/N(C)C2=NS(=O)(=O)c3ccccc32)cc1OC`: the activity change was -89.3% (active).

On to `O=C(Nc1ccccc1)Oc1cccc2cccnc12`, for which the activity change is -90.3% (active).

For the origin of these results see PubChem BioAssay AID651724 (National Center for Advancing Translational Sciences (NCATS), 2012).
